Screening data from PubChem BioAssay.
In the library only some 21% were active in any assay of this set; here they are far more common.
MRP reversal: reverses drug resistance mediated by MRP | H69AR cells + 2 uM doxorubicin, CellTiter-Glo, 72 h | differential viability (reversal), % at 10 µM | 0.04% of 85,000 active | AID 602;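 active means viability drop by adding the cancer drug above about 55%, with treated viability meeting a 40% cutoff, limit read from the data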;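 further: viability without doxorubicin minus viability with 2 µM doxorubicin for each compound; larger differential means the compound sensitizes cells more to doxorubicin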
CYP2C9 activ: increases human cytochrome P450 2C9 activity; P11712; recombinant CYP2C9, luciferin-H conversion, luminescence; active compounds read high; factor 1 = untreated enzyme, 0 = blocked; activation factor at 5 µM; 1.4% of 96,000 active; AID 1024;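 active means activation factor of 2 or more for CYP2C9 at a 5 µM dose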;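 further: 0 = sulfaphenazole-blocked wells and 1 = vehicle-only wells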
CYP2C19 inhib: blocks human cytochrome P450 2C19; P33261; CYP2C19 Supersomes, luciferin-H EGE luminescence, 30 min; inhibition, % at 5 µM; 21% of 96,000 active;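 active means CYP2C19 inhibition above a set limit at 5 µM in the primary screen, cut at about 50% in these data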;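 further: plate controls were negative control wells for no effect and 2.5 mM tranylcypromine positive control for full effect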
Target sequence (P33261 whole entry, looked up): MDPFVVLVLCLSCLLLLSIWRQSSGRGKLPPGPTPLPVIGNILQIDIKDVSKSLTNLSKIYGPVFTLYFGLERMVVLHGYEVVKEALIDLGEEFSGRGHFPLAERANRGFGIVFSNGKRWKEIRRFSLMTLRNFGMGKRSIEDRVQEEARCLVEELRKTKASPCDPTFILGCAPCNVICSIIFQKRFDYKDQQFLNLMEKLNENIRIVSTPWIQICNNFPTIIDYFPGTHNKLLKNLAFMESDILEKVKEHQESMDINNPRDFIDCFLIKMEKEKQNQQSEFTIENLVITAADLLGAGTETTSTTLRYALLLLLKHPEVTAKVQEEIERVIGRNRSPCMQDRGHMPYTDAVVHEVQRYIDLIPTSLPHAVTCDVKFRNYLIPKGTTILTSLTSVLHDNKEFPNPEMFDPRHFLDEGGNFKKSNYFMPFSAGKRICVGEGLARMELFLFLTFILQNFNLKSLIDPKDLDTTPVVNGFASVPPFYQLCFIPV
CYP2C9 inhib: inhibitors of human CYP2C9; CYP2C9 Supersomes, luciferin-H conversion, luminescence; inhibition, % at 5 µM; 20% of 96,000 active; AID 777;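 active means blocking of liver enzyme CYP2C9 beyond about 50% at 5 µM, limit read from the data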
CYP2C19 act: activators of human cytochrome P450 2C19 | recombinant CYP2C19, luciferin-H EGE luminescence; active compounds read high; 0 = fully inhibited enzyme, 1 = untreated enzyme | activation factor at 5 µM | 96,000 tested, under 10 active;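 active means activation factor of at least 2 at 5 µM in the primary screen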;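 further: 0 = wells with 2.5 mM tranylcypromine and 1 = vehicle-only wells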
MRP1 act: activates MRP-1; H69AR cells + doxorubicin, viability rescue, CellTiter-Glo; AID 799; 0.61% of 140,000 active; viability increase, % at 10 µM;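 active means viability gain under doxorubicin at or above a set limit, the compound median plus 3 SD, cut at about 4.7% in these data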;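 further: MRP-1 overexpressing cells given doxorubicin 25 µM after compound pretreatment; 18-22 h compound pretreatment then 72 h with doxorubicin before readout; 0% = doxorubicin-only wells and 100% = vehicle-treated cells without doxorubicin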
An asterisk follows results filed as active; . = no result given.

SMILES | MRP reversal | CYP2C9 activ | CYP2C19 inhib | CYP2C9 inhib | CYP2C19 act | MRP1 act
Cc1nc2c(-c3ccc(F)cc3)c(C)nn2c(C)c1CCC(=O)N1CCOCC1 | . | 0.6 | 51* | 38 | 0.5 | -1
CC(C)(C)C(=O)Nc1cccc(C(=O)Nc2cc(C(=O)O)cc(C(=O)O)c2)c1 | . | . | . | . | . | 2
CN(C)C(=O)Cn1c(SCC(=O)NCc2ccc3c(c2)OCO3)nc2ccccc21 | 7 | . | . | . | . | -1
Fc1ccc(C(c2nnnn2Cc2cccs2)N2CCN(C3CCCCC3)CC2)cc1 (centres undefined) | -9 | 0.9 | 86* | 9 | 0.1 | -3
COc1ccc2nc(NC(=O)CSc3nnc(N)s3)sc2c1 | . | . | . | . | . | 3
O=C(Cc1sc(Nc2ccccc2)nc1-c1ccccc1)NCc1ccccc1 | . | . | . | . | . | -4
CCOc1cccc(-c2nnc(SCC(=O)Nc3cc(OC)cc(OC)c3)n2N)c1 | 6 | 0.9 | 1 | 7 | 1 | -1
COC(=O)C1=C(C)N=c2s/c(=C3\C(=O)Nc4ccccc43)c(=O)n2C1c1ccccc1 (centres undefined) | 0 | . | . | . | . | -4
CC1CCCCC1NS(=O)(=O)c1ccc(S(=O)(=O)N2CCN(CCC#N)CC2)cc1 (centres undefined) | 2 | 0.6 | 52* | 45 | 0.5 | -2
CS(=O)(=O)c1ccc2nc(NC(=O)C3COc4ccccc4O3)sc2c1 (centres undefined) | 4 | 0.2 | -1 | 76* | 1 | -2
COc1ccccc1C1C2C(=O)N(c3ccccc3)C(=O)C2ON1c1ccccc1 (centres undefined) | 3 | 0.1 | 77* | 86* | 0.2 | -1
O=C(NCc1ccncc1)Nc1cccc(Cl)c1 | 13 | 0.2 | 90* | 81* | 0.1 | -1
Fc1ccc(Sc2cc(Cl)c(-c3ccccc3)nn2)cc1 | . | 0.4 | 45 | 57* | 0.5 | -3
Cc1ccc(-c2nn(C)c(=O)c3ccccc23)cc1CNC(=O)/C=C/c1ccccc1 | 7 | 0.7 | 42 | 31 | 0.6 | -3
O=C(/C=C/c1ccccc1)N1CCC[C@H]1CO | . | . | . | . | . | -2
Cc1cc(Cl)ccc1OC(C)C(=O)Nc1ccc([N+](=O)[O-])cn1 (centres undefined) | . | . | . | . | . | -1
COc1ccc(N2C(=O)CSC2c2cccc(F)c2)c(OC)c1 (centres undefined) | 3 | 1 | 34 | -4 | 0.7 | -3
COc1ccc(C)cc1NC(=O)C(=O)N/N=C(\C)CC(=O)Nc1cccnc1 | . | . | . | . | . | 0
CCCCC1CC(CSC(=N)N)OC1=O (centres undefined) | 5 | 1.2 | -2 | -16 | 1 | 2
O=C(/C=C/NNC(=O)c1cccc(Br)c1)c1cccc(Br)c1 | -15 | 1.6 | -1 | -57 | 1 | -2
O=c1c2cnn(-c3ccc(F)cc3)c2ncn1Cc1ccccc1 | 0 | . | . | . | . | -2
O=C(c1cc(-c2cccnc2)nc2ccc(Br)cc12)N1CCC2(CC1)OCCO2 | 3 | . | . | . | . | .
CCN1CC(c2ccccc2)C(c2ccc(Cl)cc2)=N1 (centres undefined) | . | . | . | . | . | -3
CC12CCC(C(=O)N(CSC(=S)N/N=C\c3ccccc3)C1=O)C2(C)C (centres undefined) | -13 | . | . | . | . | 4.8*
CC(=O)Nc1cccc(OCC(=O)NS(=O)(=O)c2ccc(Cl)cc2)c1 | 4 | 0.5 | -5 | 46 | 1 | -1
SMILES | MRP reversal | CYP2C9 activ | CYP2C19 inhib | CYP2C9 inhib | CYP2C19 act | MRP1 act
O=S(=O)(NCCCCCNS(=O)(=O)c1ccc(F)cc1)c1ccc(F)cc1 | -6 | 0.3 | 54* | 73* | 0.5 | -2
CCOc1cc(C2C(C(=O)N3CCCCC3)=C(C)NC3=C2C(=O)CCC3)cc(Br)c1O (centres undefined) | 19 | 1 | 6 | -2 | 0.9 | 0
O=C(CCCc1c[nH]c2ccccc12)N1CCOCC1 | -1 | 1.3 | 67* | -28 | 0.3 | -1
Cc1nc2ccc(S(=O)(=O)Nc3ccccc3C)cc2s1 | -31 | 0.3 | 97* | 70* | 0 | -5
Cc1cc(C)cc(C(=O)NCC(=O)OCC(=O)N2CCN(S(=O)(=O)c3ccc4ccccc4c3)CC2)c1 | . | . | . | . | . | -3
O=C(COc1ccc(S(=O)(=O)NC2CCCCC2)cc1Cl)NCc1ccc2c(c1)OCO2 | 9 | 0 | 94* | 98* | 0.1 | 0
COc1cc([N+](=O)[O-])cc(CN2CCCCC2)c1O | . | 0.9 | 0 | 9 | 1 | -2
COc1ccc(Br)cc1CNCCSc1nnnn1C | 3 | 0.5 | 100* | 55* | 0 | -1
